The chains are these.
B1: chr1:112309342:112309343:+_ENSG00000064703_ENST00000369702|hu_hu|FALSE|FALSE (ssRNA)
RNA: GGGAGUUCUACAGUCCGACGAUCUCUCCAGUACUCCUCAUAAUCCUGAUAGGUAUCAGAAAAACUCAGACGUAUUUCCCUAUGACAGUCAUACCAAUCAUCUUCCUGGGCUUCAGUCUGCAAUCUGAAGGAAGACCGCCUGGGCAACAGAGGAUUGAGCAUCA
B2: chr2:158287933:158287934:+_ENSMUSG00000027652_ENSMUST00000141497|mus_hu|FALSE|FALSE (ssRNA)
RNA: GGGAGUUCUACAGUCCGACGAUCAAGAGGUUGUUCCAGCAUUGCCAGGAUGACACUGUUAUCCAAGACAAAGUACCGGAAACUAUGCUUGUUUAUGGUUGGCAGCCUGGAGUAUUUAAUCAAAGUGGUCUCAUUCACAAGACUCAACAGAGGAUUGAGCAUCA
B3: chr3:179287964:179287965:+_ENSG00000136518_ENST00000429709|hu_hu|hu_hu_hu_mus_True|28_28 (ssRNA)
RNA: GGGAGUUCUACAGUCCGACGAUCCUUGAGUGGUGAGAUGGCCUCCAUGUUCUCCCUGGGCACGCGGAGGGCAUUGGUGUCUAUGUAGUAGGUGGGCCCGCCCUGCUUGCCUUUAUCACCAUCAAUCUCCAUCAUUGUACUUCCCAACAGAGGAUUGAGCAUCA
B4: chr4:131761308:131761309:-_ENSMUSG00000040025_ENSMUST00000102570|mus_mus|FALSE|FALSE (ssRNA)
RNA: GGGAGUUCUACAGUCCGACGAUCGCUGACUGUCCAUCAAUCAUGGCUCCACCUAAGGAGCUGGGUGCAUAAGCGUAAUUGCUACUAUAUCCAGAGCUUUGAGUAGACUGUCCCUGAGAACUGUUAUUUCCCCAUGCUGAGAAGCAACAGAGGAUUGAGCAUCA
B5: chr11:87793471:87793472:-_ENSMUSG00000020483_ENSMUST00000020775|mus_mus|mus_mus_mus_hu_False|8_98 (ssRNA)
RNA: GGGAGUUCUACAGUCCGACGAUCUGGACUUGAAAAUAAAAAAAAUAGCUGGAUCCCCCACCCCCCCACAUUGUCAACCCUACACGAGAGUUUUGAAGGCGACUCAUGAAAAUCAGCAGCUCAAACGAAUGACAACCCCCCACCCAACAGAGGAUUGAGCAUCA
B6: chr11:87793471:87793472:-_ENSMUSG00000020483_ENSMUST00000020775|mus_mus|mus_mus_mus_hu_False|8_68 (ssRNA)
RNA: B5 RNA with A41G, A44U, U45A, U70G
B7: chr11:87793471:87793472:-_ENSMUSG00000020483_ENSMUST00000020775|mus_mus|mus_mus_mus_hu_False|8_78 (ssRNA)
RNA: B5 RNA with A41G, A44U, U45A, A59C, C60A, C65U, C66U
B8: chr13:100193624:100193625:-_ENSMUSG00000052727_ENSMUST00000064762|mus_mus|FALSE|FALSE (ssRNA)
RNA: GGGAGUUCUACAGUCCGACGAUCAAACCCUCAGAGUAAAAGAGCAGUGCGAAACAUACGCUUUACAGACGAAAAUAAACUAAAAUGUAAAUUUUGAAAUAAAUAACUAACAUAGAAAAUAAAAUGAGGUCAUUGUUCACUACCCAACAGAGGAUUGAGCAUCA
B9: chr13:100193624:100193625:-_ENSMUSG00000052727_ENSMUST00000064762|mus_mus|motif|central (ssRNA)
RNA: B8 RNA with U80G, A81G
B10: chr16:94651144:94651145:+_ENSMUSG00000040785_ENSMUST00000117648|mus_hu|mus_mus_mus_hu_True|18_58 (ssRNA)
RNA: GGGAGUUCUACAGUCCGACGAUCAUUUUCUUGAAUCAAGUGGCGAAUAACAUAGUCCACUGCUUCAUUUAGAAAAUUUUUGCUAGAAAAACAGGUUGUAUAGUCUUCUGUGCUCAAAACCUUCCAAGAAAGCAAUUCUUUGAGCAACAGAGGAUUGAGCAUCA
B11: chr7:56127975:56127976:+_ENSG00000146731_ENST00000540286|hu_mus|FALSE|FALSE (ssRNA)
RNA: GGGAGUUCUACAGUCCGACGAUCUGGUCCUUUAACCAGUAAAGUGACAGAACGGGGAUUGUUACACUUCUCAAUAAAGGUGAACUUCUCCUCACCCAGUGUAUACUCAUAGACAAGCUCUGCAUGUCCCAAACAGUCAGGAUUCAACAGAGGAUUGAGCAUCA
B12: chr13:100201144:100201145:-_ENSMUSG00000052727_ENSMUST00000064762|mus_hu|FALSE|FALSE (ssRNA)
RNA: GGGAGUUCUACAGUCCGACGAUCCUCCUCCAUAGGUGGUAUCUUAUGUGAUAAACUGGAGUCCUGCAUGUCAGAAGGACUGUAGUCCACUUCAGUUGGCCCAUUUUCAGUGAUGUGAAGCACGCCUGCACCCACUGUAGGGUGCAACAGAGGAUUGAGCAUCA
B13: 95238312_95238432_61_3pUTR_ENSMUSG00000015522_ENSMUST00000090804|mouse|control|control (ssRNA)
RNA: GGGAGUUCUACAGUCCGACGAUCACCCUCGGUGGGAGGGGCAGCCGCCACCGAGCUGGGGGAGGGGAGGGAAGAGCCACUCCGCAGAUUAGGCACCUUACCGCCGCCACCGCUACCGCGGAAUCCAAGAUGGCGGACGCCCACCAACAGAGGAUUGAGCAUCA
B14: chr6:114274515:114274516:-_ENSG00000196591_ENST00000368632|hu_mus|motif|central (ssRNA)
RNA: GGGAGUUCUACAGUCCGACGAUCCAUCACGCGAUCUGUUGUAUAAAAAGCUUCCUCAACACCAUCACCAUGGUGGAUGUCGGUGUCAAUAUAUAAGACUCUCUGAUGAUACUUAAGUAAUUCGAGGAUGGCAAGCACAAUAUCCAACAGAGGAUUGAGCAUCA

Where a chain is given by its changes, count along the chain named. Over roughly 24,000 sequences, “enrichment r” has its median near 0.99; the highest 2% begin near 3.7. Many of the other results were omitted from the sample, so the highest values are more common in it than they were.

The target of the experiment is T1, UNK ZnF1-3 (human, UniProt Q9C0B0 31-174).
T1 sequence: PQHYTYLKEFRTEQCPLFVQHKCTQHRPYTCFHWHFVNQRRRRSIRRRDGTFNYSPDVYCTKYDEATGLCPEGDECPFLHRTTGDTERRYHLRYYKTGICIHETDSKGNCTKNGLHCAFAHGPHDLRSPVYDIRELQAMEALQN
Kind of experiment: nsRBNS (natural sequence RNA bind-n-seq); RBNS binding buffer (assumed for nsRBNS): 25 mM Tris pH 7.5, 150 mM KCl, 3 mM MgCl2, 0.01% Triton X-100, 500 ug/ml BSA, 20 U/ml SUPERase-In, 4 C; UNK is unkempt and MSI1 is Musashi-1; names of the RNAs are library labels; protein concentration not given here; high values mean tight binding.
In turn, B1 registered a binding signal of 0.941 enrichment R.

Molecule B2 registered a binding signal of 0.695 enrichment R. To B3 belongs 0.667 enrichment R; to B4, 1.1 enrichment R; to B5, 4.4 enrichment R. Take B6: the binding signal is 2.23 enrichment R. With B7, the binding signal was 1.99 enrichment R. To B8 belongs 9.34 enrichment R; to B9, 4.16 enrichment R; to B10, 0.507 enrichment R. As for B11, the binding signal was 0.526 enrichment R.

In turn, B12 had a binding signal of 0.585 enrichment R.

B13 displayed a binding signal of 0.955 enrichment R.

With B14, the binding signal is 1.5 enrichment R.

Values taken from publication PMC12136788.
